Screening results from PubChem.
Hits are enriched below; roughly 2.8% of the tested compounds scored in any of these assays.
D3 antag – blocks the human D3 dopamine receptor; AID 652054; P35462; 360,000 tested, 2.5% active; max response, negative = inhibition, %; D3R cells, DiscoveRx beta-arrestin luminescence, antagonist mode; hits give low values; in the data active = max response below about -50%; inconclusive = no clear call, values can overlap the other calls; also: % is scaled to controls: 0 for no effect and ±100 for the full control effect
Target sequence (P35462 whole entry, looked up): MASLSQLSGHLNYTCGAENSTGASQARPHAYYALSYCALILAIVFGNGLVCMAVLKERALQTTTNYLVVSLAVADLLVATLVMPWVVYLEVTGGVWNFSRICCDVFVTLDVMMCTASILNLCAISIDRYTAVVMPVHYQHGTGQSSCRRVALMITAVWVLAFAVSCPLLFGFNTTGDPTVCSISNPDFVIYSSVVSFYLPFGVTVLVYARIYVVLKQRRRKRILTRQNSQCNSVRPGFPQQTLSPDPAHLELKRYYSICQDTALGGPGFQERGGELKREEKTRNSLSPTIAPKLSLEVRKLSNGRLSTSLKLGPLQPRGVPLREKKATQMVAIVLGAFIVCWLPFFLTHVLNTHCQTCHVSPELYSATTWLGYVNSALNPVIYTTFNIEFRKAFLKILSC
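Cells expressing the human receptor were seeded at 1500 cells/well, incubated overnight at 37 degrees C in 5% CO2, then exposed to library compounds with dopamine controls for 90 minutes at 37 degrees C before luminescent detection.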
Giardia killer – kills Giardia lamblia. AID 540267. 340,000 tested, 0.15% active. Giardia lamblia trophozoite viability. activity change, % at 7.66 µM, hits read low; in the data active = activity change below about -80%; inconclusive = between about -30% and that limit;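 also: parasites exposed to compound for two days anaerobically before the ATP read; % is scaled to controls: 0 for no effect and ±100 for the full control effect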
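Giardia lamblia trophozoites (100 cells/well) were incubated with compounds for 48 h at 37 deg C under anaerobic conditions. Viability was read as ATP content by one-step luminescence after 15-30 min at room temperature.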
B2AR arrestin – beta2AR (human) beta-arrestin recruitment activity. beta-arrestin recruitment to beta2AR, cell-based reporter. P07550. 330,000 tested, 0.02% active. Potency, µM (highest dose often 46.1 µM), inactives show at the top dose activation, most hits filed as activators; active = well fitted activation curve with a large enough effect; inconclusive = small, poorly fitted or top-dose-only effect;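 also: potency is read from the fitted curve at half-maximal effect; 0% = DMSO controls and full agonism = EC100 isoproterenol or metaproterenol; nearly all actives have a fitted effect of over 65% in size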
DRD3 agonist – activates the human D3 dopamine receptor | 410,000 tested, 0.58% active | AID 652048 | P35462 | D3R DiscoveRx beta-arrestin cells, luminescence, 90 min | max activation, %; in the data active = max activation above about 30%; also: 0% is about no effect
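Agonist mode: compounds and dopamine controls were applied to plated cells for 90 min at 37 degrees C after an overnight attachment at 1500 cells/well. Luminescent read-out followed 30 - 60 minutes at room temperature with DiscoveRx detection reagent.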
Active calls of the source: *; ? = inconclusive; nt = no result shown.

SMILES	D3 antag	Giardia killer	B2AR arrestin	DRD3 agonist
Cc1cccc(Nc2nc(N)nc(CN3CCN(c4ccccc4F)CC3)n2)c1	-53*	44	nt	1
O=C(COC(=O)Cc1n[nH]c(=O)c2ccccc12)NNC(=O)c1ccc(Cl)cc1	-131*	9	0%	-26
Cc1oc(-c2cccc(F)c2)nc1CN1CCCN(C(=O)c2ccco2)CC1	-62*	0	0%	-17
Fc1ccccc1-c1ccc(-c2nc3ccc(Cl)cn3c2Nc2ccc(Cl)cc2)o1	nt	-15	nt	nt
CCOC(=O)c1ccccc1NC(=O)CSc1nnc(Cc2cccn2C)n1-c1ccc(C)cc1	21	-17	0%	39*
COc1ccc(C(NC(=O)C2CCN(Cc3ccc(Oc4ccccc4)cc3)CC2)c2ccccn2)cc1 (stereo unspecified)	-55*	nt	nt	-26
Cc1cccc(C(=O)OCc2cc(=O)n3nc(C4CC4)sc3n2)c1	nt	nt	nt	2
CC1CCCCN1Cc1c(C#N)c2ccccc2n1C (stereo unspecified)	-66*	-14	nt	-11
CCN(CC)CCCNC(=S)N1CCN(c2nc(-c3ccc(F)cc3)cs2)CC1	-52*	-24	0%	-7
CC1=C(C(=O)N2CCCCCC2)CC(CC(=O)NCC2CCCCC2)C(=O)N1Cc1ccc(F)cc1 (stereo unspecified)	-64*	nt	nt	-8
COC(=O)CSc1nnc(-c2ccc3c(c2)OCO3)n1C	-69*	-13	0%	-3
CCSc1nc2ccccc2n1C(=O)/C=C/c1ccc(OC)c(OC)c1	-51*	20	?	-1
CCn1nccc1NC(=O)c1csc([C@H]2C[C@H](O)[C@@H](CO)O2)n1	7	nt	nt	1
COc1ccc(Cl)cc1NC(=O)C1CCN(S(=O)(=O)c2ccc3c(c2)CC(C)N3C(C)=O)CC1 (stereo unspecified)	nt	nt	nt	-13
Cc1ccc(C)c(N2CCN(C(=O)COc3cc(=O)n(C)c4ccccc34)CC2)c1	46	10	0%	5
CCOC(=O)c1ccc(-n2c(C)ccc2C)cc1	-6	15	-1%	-17
Cc1ccc(-c2cc(C(F)(F)F)n3nc(C(=O)N4CCN5CCCC5C4)cc3n2)cc1 (stereo unspecified)	0	4	-1%	-2
FC(F)(F)c1ccccc1/C=N/N1CCN(Cc2ccccc2)CC1	-66*	22	0%	-22
CC(C)NC(=O)COC(=O)CNC(=O)C1CCCCC1	nt	-7	nt	nt
Cc1cccc(C(=O)NCC(=O)OCC(=O)c2ccc3ccccc3c2)c1	nt	-1	nt	nt
COCOc1ccc(/C=C/C(=O)c2c(OCOC)cc(OCOC)c(CC=C(C)C)c2O)cc1OCOC	105	-6	nt	42*
Oc1c(C(c2ccccc2Cl)N2CCCC2)ccc2cccnc12 (stereo unspecified)	-53*	25	5%	-7
Cc1cc(=O)n2[nH]c(-c3ccco3)nc2n1	-24	-9	0%	-12
CC(C)CNC(=S)NNC(=O)c1csc2c1CCC(C)C2 (stereo unspecified)	-55*	4	-1%	-34
CC(/C=C/c1ccccc1)=N\NC(=O)c1ccc(Br)cc1	10	21	0%	2
SMILES	D3 antag	Giardia killer	B2AR arrestin	DRD3 agonist
COc1ccc(/C=C/C(=O)c2ccc([N+](=O)[O-])o2)cc1	-75*	-21	0%	-28
CC1CCN(CCCNC(=O)c2cc3c(s2)-c2ccccc2OC3)CC1	-83*	-17	0%	-13
Cc1ccc(NC(=O)c2cnc3sc(N4CCOCC4)nn3c2=O)cc1N(C)C	nt	nt	nt	3
OC(CN1CCCCC1)c1cc(-c2ccccc2)on1 (stereo unspecified)	nt	nt	nt	-3
COC(=O)c1ccccc1NC(=O)CSc1nnnn1C1CCCCC1	22	-12	0%	-5
C=CCc1cc(Cl)ccc1OCCNCCOC	-56*	22	0%	-12
CN(C)CCOc1ccc(/C(=C(/CCCl)c2ccccc2)c2ccccc2)cc1	-91*	2	nt	-85
CC(C)Oc1ccc(F)cc1-c1cc(C(=O)NC2CCCCC2)[nH]n1	0	nt	nt	-15
CCCn1c(CN2CCN(c3ccc(OC)cc3)CC2)nc2c1c(=O)[nH]c(=O)n2C	nt	nt	nt	4
O=c1c2ccccc2nc(SCCN2CCCCC2)n1CCc1ccccc1	-56*	-5	0%	-10
COc1ccccc1NS(=O)(=O)c1cccc(C(=O)NCC(c2ccco2)N(C)C)c1 (stereo unspecified)	-68*	-5	0%	-35
